About 50,000 (12%) of roughly 420,000 compounds were called active. Where a call stands in place of a potency, no number is given. Another 26% or so got no clear call; they are omitted. Only a selection was taken, and actives are over-represented in it overall. A number with no mark means an inactive call. The call rests on the fitted dose curve; in most records, active means well fitted inhibition curve with a large enough effect; inconclusive means small, poorly fitted or top-dose-only effect; inactive means flat fitted curve, though single readings scatter.
Potency means the concentration at half of the fitted maximal effect.

This test is described as follows: qHTS for Inhibitors of human tyrosyl-DNA phosphodiesterase 1 (TDP1): qHTS in cells in presence of CPT. Further: nearly all actives have a fitted effect of over 55% in size. To be noted: chicken DT40 Tdp1-/-;hTDP1 cells + 20 nM CPT, ATP luminescence, 48 h; series mostly up to 46.2 µM. The essentials: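 Cell growth measured by CellTiter-Glo luminescence after a minimum 48 h, 37 C compound exposure with 20 nM CPT in Tdp1-knockout DT40 cells stably expressing hTDP1, seeded 400/well; qHTS titration format.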
As for `CN(C)S(=O)(=O)c1ccc(NC(=O)N2CCOCC2)cc1`, the Potency result is “inactive”.
`COc1ccc(N2CCN(S(=O)(=O)c3ccc4c(c3)N(C(C)=O)CCO4)CC2)cc1`: the Potency result is “inactive”.
Still for that read-out and setting: under `COCCCNC(=S)N(CCN(C)C)Cc1cc2cc3c(cc2[nH]c1=O)OCCO3` stands “inactive”; under `CC(Sc1nc(-c2ccccc2)cc(C(F)(F)F)n1)C(=O)Nc1ccc2c(c1)OCO2` (configuration not stated), “inactive”.
Same read-out and setting: for `COc1cccc(C2C(C(=O)Nc3ccc(C)cc3C)=C(C)Nc3c(C(=O)Nc4ccccc4)cnn32)c1` (configuration not stated) the value was “inactive”; for `C=C1C=C(C)n2ncc(C(=O)Nc3ccccc3O)c2N1`, “inactive”; for `CCOC(=O)c1ccc(NC(=O)CCn2c(=O)oc3ccccc32)cc1`, “inactive”.
The same measure, in the same setting: for `c1csc(-c2nnc(COc3ncnc4sccc34)o2)c1` the value was “inactive”; for `COCCNC(=S)Nc1cc(S(=O)(=O)N2CCOCC2)ccc1N1CCCCC1`, 20.6 µM (active).
Regarding `CCS(=O)(=O)Nc1ccc(C2=NN(C(C)=O)C(c3cccs3)C2)cc1` (configuration not stated), the Potency is 4.11 µM (active).
The same measure, in the same setting: for `O=C(CN(C(=O)c1nsc(Cl)c1Cl)c1cccc(F)c1)NC1CCCC1` the value was “inactive”.
Still for that read-out and setting: for `COCCN(CCOC)S(=O)(=O)NC[C@H]1O[C@@H](n2cnc3c(N)ncnc32)[C@H](O)[C@@H]1O` the value was “inactive”; for `O=C(N=C1SC2CS(=O)(=O)CC2N1c1ccccc1)c1ccccc1` (configuration not stated), “inactive”; for `CC(C)[C@H](NC(=O)c1ccccc1F)C(=O)Nc1cccc(S(=O)(=O)N2CCOCC2)c1`, “inactive”.
As to `COc1ccc(CNC(=O)c2cc(=O)c3c(C)cc(C)cc3o2)cc1`, the Potency entry is “inactive”.
On the same count and under the same terms, under `CCOc1ccc(NS(=O)(=O)c2ccc(C)c(C(N)=O)c2)cc1` stands 20.6 µM (active).
On the same count and under the same terms, for `CC(CCc1ccccc1)NC(=O)c1cnc(Cl)c(Cl)c1` (configuration not stated) the value was “inactive”.
`CCCn1nc(NS(=O)(=O)c2ccccc2)c2cc3cc(C)ccc3nc21`: the Potency result is “inactive”.
On the same count and under the same terms, under `O=C(NC(c1ccccc1)c1ccccc1)N1CCN(CCO)CC1` stands “inactive”; under `CCOc1ccc(N(CC(=O)NCc2ccc(OC)cc2)S(=O)(=O)c2c(C)noc2C)cc1`, “inactive”; under `CCCN1C2CCCC1CC(NC(=O)NC13CC4CC(CC(C4)C1)C3)C2` (configuration not stated), 16.4 µM (active).
On the same count and under the same terms, under `COC(=O)[C@@H](Cc1ccccc1)NC(=O)NCCc1ccccc1` stands “inactive”; under `COc1ccc(-c2nc3c(s2)CCc2onc(-c4ccc(OC)cc4)c2-3)cc1`, 20.6 µM (active); under `O=c1ccc2cc(S(=O)(=O)NCCCc3ccccc3)ccc2[nH]1`, “inactive”.
In the case of `O=C(CSc1ccc(-c2cccs2)nn1)Nc1ccccc1F`, the Potency result is “inactive”.
The same measure, in the same setting: under `COc1ccc(-c2nnc(SC(=O)N3c4ccccc4Sc4ccccc43)o2)cc1` stands 8.2 µM (active); under `C#CCOCCOCCOCCNc1nc(N2CCN(C(=O)[C@H](CCCN=C(N)N)n3cc(C(N)[C@@H](C)CC)nn3)CC2)nc(N2CCN(C(=O)[C@H](CO)n3cc([C@@H](N)C(C)C)nn3)CC2)n1` (some centres not stated), “inactive”.
On the same count and under the same terms, for `O=C1Cc2cc(S(=O)(=O)Nc3ccc(OC(F)(F)F)cc3)cc3c2N1CCC3` the value was 9.2 µM (active); for `CC1(C(=O)NS(=O)(=O)c2cccc(F)c2)CCN1C(=O)Cc1cc(F)ccc1F` (configuration not stated), “inactive”; for `CC(C)(C)c1ccc(/C=C/C(=O)Nc2ncccn2)cc1`, “inactive”.
As to `CC(=O)N1CCN(CC(C)(C)NS(=O)(=O)c2ccc(C)cc2)CC1`, the Potency entry is “inactive”.
On to `CCC(CC)NC(=O)CSc1nnc(-c2c[nH]c3ccccc23)o1`, for which the Potency result was “inactive”.
The same measure, in the same setting: for `CC(C)c1cc(Cn2c3ccccc3c(=O)n2C(C)Cn2cc(C3CC3)nn2)on1` (configuration not stated) the value was “inactive”; for `O=C(CN1C(=O)NC2(CCc3ccccc32)C1=O)NC1CCCCC1` (configuration not stated), “inactive”; for `O=C(O)c1ccccc1/C=N/Nc1ccc(S(=O)(=O)Nc2ccc(Cl)cc2)cc1[N+](=O)[O-]`, “inactive”.
On the same count and under the same terms, for `CSc1nc2ccc(S(=O)(=O)N3CCc4ccccc43)cc2s1` the value was 16.4 µM (active); for `N[C@@H](Cc1ccccc1)C(=O)N1CCC(C(=O)NCC(=O)Nc2ccc(F)cc2)CC1`, “inactive”; for `O=C(NC1CCCC1)C(c1ccccn1)N(C(=O)c1csnn1)C1CCCC1` (configuration not stated), “inactive”.
For `O=C(/C=C/c1ccc(Cl)c([N+](=O)[O-])c1)c1ccc(O)cc1`, the Potency is 4.11 µM (active).
In the case of `COc1cc(C#Cc2ccc3cc(CCCO)oc(=O)c3c2)cc(OC)c1`, the Potency is 0.651 µM (active).
With `CCOC(=O)COc1ccc(Cl)cc1C1NC(=O)NC(C)=C1C(C)=O` (configuration not stated), the Potency entry was “inactive”.
Still for that read-out and setting: under `COc1ccc(CNC(=O)CCCn2nc(C)c([N+](=O)[O-])c2C)cc1` stands “inactive”; under `CCOCCCNC(=O)C1(O)c2cc(Br)ccc2NC(=O)N1c1ccc(C)c(C)c1` (configuration not stated), “inactive”.
As to `Cc1cn(C2OC[C@@H](O)[C@@H]2CO)c(=O)[nH]c1=O` (some centres not stated), the Potency result is “inactive”.
Same read-out and setting: for `Cc1cc(C)cc(OCC(=O)Nc2cc(NC(=O)COc3cc(C)cc(C)c3)cc(C(=O)O)c2)c1` the value was “inactive”.
`CCC1CN(CCNC(=O)c2cccc(C)n2)Cc2cc(OC)ccc2O1` (configuration not stated): the activity change, negative = growth inhibition was 5.22% [at 9.04 µM].
Consider `Cc1ccc(CN2CCN(Cc3ccc4ncccc4c3)CC2CCO)cc1` (configuration not stated), for which the Potency entry was “inactive”.
Same read-out and setting: under `CC(C)Cn1c(N2CCN(C(=O)/C=C/c3ccccc3)CC2)nc2ccccc21` stands 18.4 µM (active).
Still for that read-out and setting: under `Cc1cccc(CC2(O)C(=O)Nc3ccccc32)n1` (configuration not stated) stands “inactive”; under `CC(C)OC(=O)c1ccc(NCc2cc(O)ccc2O)cc1Cl`, 2.91 µM (active).
Same read-out and setting: under `Cc1noc(C)c1NC(=O)Nc1ccc2c(c1)C(=O)N([C@H](C)CO)C[C@H](C)[C@@H](CN(C)S(=O)(=O)c1cn(C)cn1)O2` stands “inactive”; under `CCOc1cccc(-c2nn3c(-c4ccccn4)nnc3s2)c1`, “inactive”.
On to `Cc1cccc(-n2c(SCC(=O)Nc3cccc(S(=O)(=O)NC4=NCCCCC4)c3)nc3ccccc3c2=O)c1C`, for which the Potency was 5.17 µM (active).
For the molecule `O=C(COc1cccnc1[N+](=O)[O-])Nc1ccc(Cl)cc1F`, the Potency result was “inactive”.
Same read-out and setting: for `CC12CCC(=O)N1C(C(=O)Nc1ccc(F)c(F)c1F)CS2` (configuration not stated) the value was “inactive”; for `COc1ccc2c(c1)C(NS(=O)(=O)OCC(Cl)(Cl)Cl)CCC2` (configuration not stated), “inactive”.
Same read-out and setting: under `O=C(CSc1ncnc2scc(-c3ccccc3)c12)NCc1ccc2c(c1)OCO2` stands “inactive”; under `COc1ccc(Nc2nc(=O)[nH]nc2C)cc1`, “inactive”.
On the same count and under the same terms, under `COC(=O)c1c(C)oc2ccc(N(C(=O)Oc3ccccc3)S(=O)(=O)c3ccccc3)cc12` stands 20.6 µM (active).
Regarding `COc1ccc(S(=O)(=O)NCC2CCCN(C(=O)c3occc3C)C2)cc1` (configuration not stated), the Potency entry was “inactive”.
The same measure, in the same setting: for `CCCCCn1c(SCCC(C)C)nc2c1c(=O)[nH]c(=O)n2C` the value was “inactive”; for `CS(=O)(=O)c1ccc(-c2nnc(NC(=O)c3ccc4c(c3)OCCO4)o2)cc1`, “inactive”.
`C#CCN(C[C@H]1[C@H](OC(=O)NC2CCCC2)[C@H](OC(=O)NC2CCCC2)C[C@H]2C(=O)N(c3ccccc3)C(=O)[C@@H]12)S(=O)(=O)c1ccc(C)cc1`: the Potency result is “inactive”.
Take `COC(=O)CNC(=O)c1cc(-c2ccncc2)nc2ccccc12`: the Potency entry is “inactive”.
On the same count and under the same terms, for `CCn1nc(C)cc1C(=O)N1CCCC(C(=O)c2cccc(OC)c2)C1` (configuration not stated) the value was “inactive”; for `CCn1ccnc1CNC(=O)CC1C(=O)NCCN1CCCc1ccccc1` (configuration not stated), “inactive”; for `CCOC(=O)c1sc(C)c2c1NC(C)(c1cccc3ccccc13)NC2=O` (configuration not stated), 25.9 µM (active).
The same measure, in the same setting: under `CCOC(=O)c1[nH]ncc1CN1CCCC(C(=O)c2ccc(OC)cc2C)C1` (configuration not stated) stands “inactive”.
The same measure, in the same setting: under `CC1(c2ccc3ccccc3c2)NC(=O)NC1=O` (configuration not stated) stands “inactive”.
For `Cn1c(NCc2cccnc2)nc2cc(-c3ccc(F)cc3)sc2c1=O`, the Potency entry was “inactive”.
Same read-out and setting: under `Cc1c(Br)c([N+](=O)[O-])nn1CC(=O)N1CCN(Cc2ccccc2)CC1` stands “inactive”; under `O=C(CN1CCC(NC(=O)Nc2ccccc2)CC1)Nc1cccc([N+](=O)[O-])c1`, “inactive”.
On the same count and under the same terms, under `CCCCN(CCCC)CC(O)Cn1c2ccccc2c(=O)c2ccccc21` (configuration not stated) stands “inactive”; under `CCOC(=O)c1sc(NC(=O)C(CC)Sc2nccn2C)nc1C` (configuration not stated), “inactive”.
Same read-out and setting: for `CCOc1ccc(OCc2ccc(C(=O)N(C)c3ccccc3)o2)cc1` the value was “inactive”; for `COc1ccc(C(=O)NCc2nnc(SCC(=O)Nc3cccc(OC)c3)o2)cc1`, “inactive”; for `CCOc1ccc(S(=O)(=O)N2CCC(C(=O)NCC(=O)Nc3cccc(Cl)c3C)CC2)cc1`, “inactive”.
Turning to `COc1cccc(/C=C(/CC(=O)Nc2ccc(N3CCOCC3)cc2)c2nc3ccccc3s2)c1`, the Potency result is “inactive”.
As for `O=C(NCc1csc(-c2cccs2)n1)C1CC1`, the Potency result was “inactive”.
Take `O=C(NCCC1CCCCN1S(=O)(=O)c1ccccc1)C(=O)NCC1CCCO1` (configuration not stated): the Potency entry is “inactive”.
The same measure, in the same setting: for `N#Cc1ccccc1NC(=O)c1cccc(COc2ccc(Cl)cc2Cl)c1` the value was “inactive”; for `CCOC(=O)CSC1=C(C#N)C(c2sccc2C)CC(=O)N1` (configuration not stated), 3.55 µM (active).
Turning to `CC(C)c1ccc(C(=O)OC2CCOC2=O)cc1` (configuration not stated), the Potency entry is “inactive”.
`CC(C)N(Cc1nnc(-c2ccc(Cl)cc2)o1)C(=O)C1=COCCO1`: the Potency was 9.2 µM (active).
On the same count and under the same terms, for `CCOC(=O)C1=NN(c2ccc(Cl)cc2)/C(=C/C2=NCCc3cc(OC)c(OC)cc32)S1` the value was “inactive”; for `CCc1cc(-c2nnc(SCC(=O)NC3CC3)n2C)cs1`, “inactive”.
Take `CN1CCN(S(=O)(=O)c2ccc(NC(=S)NC(=O)C3CC3)cc2)CC1`: the Potency result was “inactive”.
Same read-out and setting: under `CN(C)S(=O)(=O)N1CCC(Oc2cccc(C(=O)NCCCC3CCCC3)c2)CC1` stands 18.4 µM (active).
With `CN(Cc1ccccc1)C(=O)CCc1ccccc1`, the Potency entry is “inactive”.
With `CCc1noc(C)c1C(=O)N1CCCSC1=Nc1ccccc1OC`, the Potency entry is “inactive”.
On to `COc1ccc(-n2nnnc2CNC(=O)c2ccc3ccccc3c2)cc1`, for which the Potency entry was “inactive”.
Same read-out and setting: for `COc1cc(C(CCN2CCN(c3ccccc3)CC2)c2c(OC)cc(OC)c3ccc(=O)oc23)cc(OC)c1OC` (configuration not stated) the value was 23.1 µM (active); for `CC(C)[C@@H]1COC(c2cccc(C3=N[C@H](C(C)C)CO3)c2)=N1`, 20.6 µM (active).
The same measure, in the same setting: for `Cc1nn(CCCC(=O)NCc2ccccc2Cl)c(=O)c2nccn12` the value was “inactive”.
The same measure, in the same setting: for `COc1ccc(NC(=O)CCC(=O)Nc2nnc(C3CCCCC3)s2)cc1` the value was “inactive”; for `CCOC(=O)c1cccc(NS(=O)(=O)c2cn(C)c(C)n2)c1`, “inactive”; for `CCOC(=O)N1CCC(NC(=O)c2cnn(-c3cccc(C)c3)c2C2CCN(C(=O)OC(C)(C)C)CC2)CC1`, 23.1 µM (active).
`CN1OC[C@@H]2CN[C@H](c3ccc(-c4ccccc4)cc3)C[C@@H]21`: the Potency entry was “inactive”.
On the same count and under the same terms, under `CN(C)c1ccc(/C=N\S(=O)(=O)c2ccccc2)cc1` stands “inactive”.
On the same count and under the same terms, under `Cc1ccc(SCC(=O)Nc2nncs2)cc1` stands “inactive”; under `COc1cccc(C(=O)NNS(=O)(=O)c2ccc(F)cc2)c1`, “inactive”; under `CCN(CC)C(=O)[C@H]1C[C@H](CC(=O)NCC23CC4CC(CC(C4)C2)C3)C(=O)N2CCc3c([nH]c4cc(CCC(=O)N(C)C)ccc34)[C@]12C`, 20.6 µM (active).

Source of the values: PubChem BioAssay AID686979 (National Center for Advancing Translational Sciences (NCATS), 2013).
